Experimental data: PubChem BioAssay (NCI)
About 83,000 compounds went through this panel and 20% of them were active in at least one assay; those are over-represented in the sample as a whole.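 Method: cells in 96-well plates; compound added at one concentration; 48 h incubation; percent growth measured; values under 10 scored active.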 Active and inactive are the calls of the source.

Tests used:
Test in all cases: NCI-60 one-dose screen, 48 h (100 = growth as untreated, 0 = no growth, -100 = all killed)
Conditions in all cases: 10 µM unless noted
SK-MEL-2 melanoma = system: SK-MEL-2 melanoma
EKVX NSCLC = system: EKVX NSCLC
SN12C renal = system: SN12C renal
UO-31 renal = system: UO-31 renal
TK-10 renal = system: TK-10 renal
ACHN renal = system: ACHN renal
A498 renal = system: A498 renal
CCRF-CEM leukemia = system: CCRF-CEM leukemia
MOLT-4 leukemia = system: MOLT-4 leukemia
SR leukemia = system: SR leukemia
RPMI-8226 leukemia = system: RPMI-8226 leukemia
OVCAR-8 ovarian = system: OVCAR-8 ovarian
OVCAR-5 ovarian = system: OVCAR-5 ovarian
OVCAR-4 ovarian = system: OVCAR-4 ovarian
SK-OV-3 ovarian = system: SK-OV-3 ovarian
IGROV1 ovarian = system: IGROV1 ovarian
OVCAR-3 ovarian = system: OVCAR-3 ovarian
HS 578T breast = system: HS 578T breast
T-47D breast = system: T-47D breast
NCI/ADR-RES ovarian = system: NCI/ADR-RES ovarian

Measured: growth

Cc1cc(O)cc(O)c1N=NC1=NCCS1
active: A498 renal -6.58%
inactive: SK-MEL-2 melanoma 98.3% | EKVX NSCLC 96.5% | SN12C renal 109% | UO-31 renal 89.9% | TK-10 renal 135% | ACHN renal 97.3% | CCRF-CEM leukemia 101% | MOLT-4 leukemia 94.1% | SR leukemia 97.1% | RPMI-8226 leukemia 106% | OVCAR-8 ovarian 101% | OVCAR-5 ovarian 101% | OVCAR-4 ovarian 102% | SK-OV-3 ovarian 97.2% | IGROV1 ovarian 104% | OVCAR-3 ovarian 104% | HS 578T breast 116% | T-47D breast 92.5%

Nc1c(C(=O)Nc2cccc3ccccc23)sc2nc3c(cc12)CCCCCC3
inactive: EKVX NSCLC 41.6% | SN12C renal 46% | UO-31 renal 55% | TK-10 renal 55.3% | ACHN renal 57.4% | CCRF-CEM leukemia 11.2% | MOLT-4 leukemia 21% | SR leukemia 19.1% | RPMI-8226 leukemia 30.4% | OVCAR-8 ovarian 19.8% | OVCAR-5 ovarian 49.3% | OVCAR-4 ovarian 59% | SK-OV-3 ovarian 25.7% | IGROV1 ovarian 44.8% | HS 578T breast 28.6% | NCI/ADR-RES ovarian 20.6% | T-47D breast 36.5%
active: SK-MEL-2 melanoma 5.93% | A498 renal -4.7%

COc1cc(NCC(=O)Nc2cc(Nc3ccc(C)cc3)ncn2)c(Cl)c(OC)c1Cl
inactive: SK-MEL-2 melanoma 103% | EKVX NSCLC 82.1% | SN12C renal 88.1% | UO-31 renal 62.1% | TK-10 renal 121% | ACHN renal 92.6% | A498 renal 84.9% | CCRF-CEM leukemia 81.8% | MOLT-4 leukemia 60.8% | SR leukemia 78.9% | RPMI-8226 leukemia 82.9% | OVCAR-8 ovarian 88.4% | OVCAR-5 ovarian 92.3% | OVCAR-4 ovarian 78.5% | SK-OV-3 ovarian 81.9% | IGROV1 ovarian 82.5% | HS 578T breast 83.5% | NCI/ADR-RES ovarian 91.3% | T-47D breast 70.6%

Nc1cccc(C(=O)Nc2ccc3c(O)c(N=Nc4ccc(N=Nc5ccc(S(=O)(=O)O)cc5)cc4)c(S(=O)(=O)O)cc3c2)c1
inactive: SK-MEL-2 melanoma 108% | EKVX NSCLC 103% | SN12C renal 106% | UO-31 renal 90.2% | TK-10 renal 101% | ACHN renal 105% | A498 renal 105% | CCRF-CEM leukemia 96.6% | MOLT-4 leukemia 84.6% | SR leukemia 77.4% | RPMI-8226 leukemia 98.2% | OVCAR-8 ovarian 107% | OVCAR-5 ovarian 109% | OVCAR-4 ovarian 94.3% | SK-OV-3 ovarian 101% | IGROV1 ovarian 97.8% | HS 578T breast 103% | NCI/ADR-RES ovarian 112% | T-47D breast 83.8%

CCCCOc1nc2ccc(C)cc2cc1/C=C/C(=O)/C=C/c1ccc2c(c1)OCO2
inactive: SK-MEL-2 melanoma 69.6% | EKVX NSCLC 102% | SN12C renal 89.2% | UO-31 renal 75% | TK-10 renal 113% | ACHN renal 103% | A498 renal 106% | CCRF-CEM leukemia 75.9% | MOLT-4 leukemia 81.5% | SR leukemia 42.9% | OVCAR-8 ovarian 38.7% | OVCAR-5 ovarian 131% | OVCAR-4 ovarian 95.4% | SK-OV-3 ovarian 106% | IGROV1 ovarian 90.3% | HS 578T breast 101% | NCI/ADR-RES ovarian 91.7% | T-47D breast 62.7%
active: RPMI-8226 leukemia 5.04%

C#C[C@@]1(O)[C@@H](CO)O[C@@H](n2cc(I)c3c(N)ncnc32)[C@@H]1O
active: SK-MEL-2 melanoma -27.6% | EKVX NSCLC -19.2% | SN12C renal 6.87% | UO-31 renal -14.8% | ACHN renal 5.08% | A498 renal -86.5% | CCRF-CEM leukemia 6.77% | MOLT-4 leukemia -18.8% | SR leukemia -1.14% | RPMI-8226 leukemia 5.83% | OVCAR-8 ovarian -19.4% | SK-OV-3 ovarian -28.3% | IGROV1 ovarian -34.9% | HS 578T breast -15.5% | NCI/ADR-RES ovarian -4.5% | T-47D breast -21.1%
inactive: TK-10 renal 23.4% | OVCAR-5 ovarian 20.6% | OVCAR-4 ovarian 20.4%

Cc1c(Cl)cccc1NC(=O)c1sc2nc3c(cc2c1N)CN(Cc1ccccc1)CC3
inactive: SK-MEL-2 melanoma 31.4% | EKVX NSCLC 55.5% | SN12C renal 59.2% | UO-31 renal 58% | TK-10 renal 75% | ACHN renal 56.4% | A498 renal 36.6% | CCRF-CEM leukemia 14.5% | MOLT-4 leukemia 22.9% | SR leukemia 16.9% | RPMI-8226 leukemia 54.8% | OVCAR-8 ovarian 64.2% | OVCAR-5 ovarian 75.1% | OVCAR-4 ovarian 62.4% | SK-OV-3 ovarian 44.2% | IGROV1 ovarian 52.2% | HS 578T breast 28.6% | NCI/ADR-RES ovarian 41.4% | T-47D breast 56.8%

COc1ccc(C(=O)c2cc(OC)c(OC)c(OC)c2)cc1OC(=O)CCl
active: OVCAR-8 ovarian 7.08% | OVCAR-3 ovarian 0.464%
inactive: SK-MEL-2 melanoma 26.1% | EKVX NSCLC 70.2% | SN12C renal 32% | UO-31 renal 44.8% | TK-10 renal 63.6% | ACHN renal 40.2% | A498 renal 59.3% | CCRF-CEM leukemia 14.9% | MOLT-4 leukemia 18.4% | SR leukemia 13.4% | RPMI-8226 leukemia 29.7% | OVCAR-5 ovarian 73.7% | OVCAR-4 ovarian 54.5% | SK-OV-3 ovarian 17.7% | IGROV1 ovarian 25.7% | HS 578T breast 48.9% | T-47D breast 74.7%

Cc1nc(C)c(C)nc1C
inactive: SK-MEL-2 melanoma 97.9% | EKVX NSCLC 109% | SN12C renal 101% | UO-31 renal 93.4% | TK-10 renal 95.7% | ACHN renal 114% | A498 renal 102% | CCRF-CEM leukemia 89.5% | MOLT-4 leukemia 99.8% | SR leukemia 108% | RPMI-8226 leukemia 104% | OVCAR-8 ovarian 91.8% | OVCAR-5 ovarian 115% | OVCAR-4 ovarian 114% | SK-OV-3 ovarian 96.5% | IGROV1 ovarian 108% | HS 578T breast 85.6% | NCI/ADR-RES ovarian 109% | T-47D breast 92.5%

C=C1C(=O)O[C@H]2[C@H]1CC/C(COC(=O)NCc1nc3ccccc3[nH]1)=C\CC[C@@]1(C)O[C@@H]21
inactive: SK-MEL-2 melanoma 60.2% | EKVX NSCLC 83% | SN12C renal 81.6% | UO-31 renal 75.5% | TK-10 renal 74.3% | ACHN renal 91.4% | A498 renal 135% | CCRF-CEM leukemia 10.9% | MOLT-4 leukemia 77.3% | SR leukemia 54.1% | RPMI-8226 leukemia 34.7% | OVCAR-8 ovarian 93.6% | OVCAR-5 ovarian 130% | OVCAR-4 ovarian 82.7% | SK-OV-3 ovarian 101% | IGROV1 ovarian 62.7% | HS 578T breast 102% | NCI/ADR-RES ovarian 99.4% | T-47D breast 43.4%

Cn1nc(C(F)(F)F)c(-c2cc(C(F)(F)F)cc(C(F)(F)F)c2)c1-c1ccc(OCc2ccc(Cl)cc2)cc1O
active: SK-MEL-2 melanoma -34% | EKVX NSCLC 7.7% | SN12C renal 7.93% | UO-31 renal -1.27% | TK-10 renal 9.29% | ACHN renal 7.22% | A498 renal -26.9% | CCRF-CEM leukemia 6.82% | MOLT-4 leukemia -11.7% | SR leukemia -4.24% | RPMI-8226 leukemia -14.5% | OVCAR-8 ovarian 8.36% | SK-OV-3 ovarian -13.5% | OVCAR-3 ovarian 7.02% | HS 578T breast 4.39% | T-47D breast -11.6%
inactive: OVCAR-5 ovarian 29.1% | OVCAR-4 ovarian 20.7% | IGROV1 ovarian 31.4%

CC1=C(CCCOC(=O)NCCCl)C2=C(C)C3(CC3)[C@@](C)(O)C(=O)C2=C1
active: UO-31 renal -42.1% | TK-10 renal 9.96% | ACHN renal 5.75% | A498 renal -9.87% | SK-OV-3 ovarian -13.7% | IGROV1 ovarian 4.17%
inactive: SK-MEL-2 melanoma 14.5% | EKVX NSCLC 54.3% | SN12C renal 45.7% | CCRF-CEM leukemia 79.9% | MOLT-4 leukemia 70.4% | SR leukemia 82.9% | RPMI-8226 leukemia 80% | OVCAR-8 ovarian 36.9% | OVCAR-5 ovarian 28.1% | OVCAR-4 ovarian 14.6% | HS 578T breast 99.8% | NCI/ADR-RES ovarian 29.2% | T-47D breast 16%

CCOC(=O)C(=Cc1c(-c2ccccc2)[nH]c2ccccc12)C(=O)OCC
inactive: EKVX NSCLC 71.1% | SN12C renal 65.6% | UO-31 renal 33.5% | TK-10 renal 92.2% | ACHN renal 54% | A498 renal 74.1% | SR leukemia 10% | OVCAR-8 ovarian 39.4% | OVCAR-5 ovarian 98.3% | OVCAR-4 ovarian 49.9% | SK-OV-3 ovarian 94.5% | IGROV1 ovarian 34.7% | HS 578T breast 59.5% | NCI/ADR-RES ovarian 24.7% | T-47D breast 21.1%
active: SK-MEL-2 melanoma -3.76% | CCRF-CEM leukemia 4.23% | MOLT-4 leukemia 1.38% | RPMI-8226 leukemia -47.8%

C1=CC2=CC=C3C=CC=C4C(c5nc6c7ccccc7c7ccccc7c6[nH]5)=CC(=C1)C2C34 (centres undefined)
inactive: SK-MEL-2 melanoma 123% | EKVX NSCLC 93.5% | SN12C renal 94.6% | UO-31 renal 62.8% | TK-10 renal 127% | ACHN renal 89.6% | A498 renal 63.7% | CCRF-CEM leukemia 89.7% | MOLT-4 leukemia 73.3% | SR leukemia 76.3% | RPMI-8226 leukemia 89.5% | OVCAR-8 ovarian 97.7% | OVCAR-5 ovarian 115% | OVCAR-4 ovarian 119% | SK-OV-3 ovarian 93.9% | IGROV1 ovarian 86.8% | HS 578T breast 93.9% | NCI/ADR-RES ovarian 92.9% | T-47D breast 60%

C=C1C(=O)O[C@H]2[C@H]1CC/C(COC(=O)Nc1nc3ccccc3[nH]1)=C\CC[C@@]1(C)O[C@@H]21
inactive: SK-MEL-2 melanoma 68.1% | EKVX NSCLC 58.7% | SN12C renal 67.4% | UO-31 renal 43.1% | TK-10 renal 46.3% | ACHN renal 32.5% | A498 renal 102% | MOLT-4 leukemia 45.9% | SR leukemia 16.2% | RPMI-8226 leukemia 31.6% | OVCAR-8 ovarian 80.8% | OVCAR-5 ovarian 127% | OVCAR-4 ovarian 81.3% | SK-OV-3 ovarian 89.1% | IGROV1 ovarian 27.9% | HS 578T breast 94.5% | NCI/ADR-RES ovarian 92.1% | T-47D breast 50.3%
active: CCRF-CEM leukemia 6.53%

CC(=O)ON1CCCC(P(=O)(OCOC(=O)C(C)(C)C)OCOC(=O)C(C)(C)C)C1=O (centres undefined)
active: SK-MEL-2 melanoma 9.04% | EKVX NSCLC 9.78% | SN12C renal -1.1% | UO-31 renal -8.25% | TK-10 renal 1.68% | ACHN renal 6.57% | A498 renal -8.06% | CCRF-CEM leukemia -7.6% | MOLT-4 leukemia -25.4% | SR leukemia -22.3% | RPMI-8226 leukemia -47.5% | OVCAR-8 ovarian -0.681% | SK-OV-3 ovarian 6.56% | IGROV1 ovarian -28.4% | HS 578T breast 1.28% | NCI/ADR-RES ovarian -2.01%
inactive: OVCAR-5 ovarian 17.7% | OVCAR-4 ovarian 13.3% | T-47D breast 16.4%
